High-throughput results from PubChem BioAssay.
This is a sample that favours compounds with a hit; in the whole collection about 4.9% have one here.
PP1 counter – counter-screen for PP5 inhibitors: inhibitors of human PP1-alpha; inhibition, % at 6.7 µM; purified PP1alpha, OMFP fluorescence; AID 2235; 0.9% of 320,000 active; P62136;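 active = inhibition above the mean inhibition of all tested compounds plus 3 SD, computed separately for each screening campaign, cut at about 15% in these data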
Mdm2 MdmX PPI – human Mdm2/MdmX binding inhibition; SaOS-2 split-luciferase Mdm2/MdmX complementation, luminescence; inhibition, % at 8 µM; AID 485346; 3% of 330,000 active; O15151+Q00987;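 active = inhibition of at least 50% at 8 µM in the primary screen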
Beta apoptosis – beta cell apoptosis inhibition; 0.8% of 300,000 active; protection from apoptosis, % (concentration not given with the values); INS-1E cytokine-induced death, ATP luminescence, 48 h; percent of positive-control rescue, neutral wells zero; AID 435005;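 active = Every replicate reaches about 75%, or at least half do and their mean reaches it too, limit read from the data; inconclusive = At least half of replicates reach the limit but their mean does not; inactive = Under half of replicates reach the limit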;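 also: higher means more ATP so stronger rescue from cytokine killing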
PP5 inh – PP5 (human) phosphatase inhibition. P53041. purified PP5c, OMFP substrate fluorescence. inhibition, % at 6.7 µM. 0.18% of 320,000 active. AID 1987;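 active = inhibition above the campaign's mean inhibition across all tested compounds plus 3 SD, cut at about 9.5% in these data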
Target sequence (P53041 whole entry, looked up): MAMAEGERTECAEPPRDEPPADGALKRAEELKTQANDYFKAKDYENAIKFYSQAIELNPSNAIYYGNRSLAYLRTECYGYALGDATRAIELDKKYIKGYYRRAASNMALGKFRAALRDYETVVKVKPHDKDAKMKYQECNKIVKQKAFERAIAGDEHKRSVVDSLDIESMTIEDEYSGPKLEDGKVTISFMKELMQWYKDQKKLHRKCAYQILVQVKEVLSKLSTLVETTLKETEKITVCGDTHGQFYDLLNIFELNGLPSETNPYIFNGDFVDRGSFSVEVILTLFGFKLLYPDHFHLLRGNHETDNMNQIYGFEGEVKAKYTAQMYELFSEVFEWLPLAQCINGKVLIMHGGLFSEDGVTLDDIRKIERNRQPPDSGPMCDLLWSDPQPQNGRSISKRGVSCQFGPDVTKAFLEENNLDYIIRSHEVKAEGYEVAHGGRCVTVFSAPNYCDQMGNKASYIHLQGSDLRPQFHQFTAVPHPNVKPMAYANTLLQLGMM
CSC inhib – cancer stem cell inhibition; cancer stem cell-like cells viability, luminescence; inhibition, % at 7.5 µM; 1.1% of 300,000 active; in the data active = inhibition above about 75%; inconclusive = no clear call, values can overlap the other calls; tested in HMLE shEcad cells
Calb FLC – C. albicans growth modulation with fluconazole. C. albicans CaCi-2 (fluconazole-resistant clinical isolate) + fluconazole, Alamar Blue growth, 48 h. growth inhibition, % (no concentration beside the values). AID 1979. 0.57% of 300,000 active;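 active = growth inhibition above about 58% in most replicates, limit read from the data, passing the limit was not always enough; inconclusive = exactly half the replicates above a set limit; inactive = most replicates below a set limit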;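 also: all wells also contain fluconazole at 8 µg/ml as a sub-toxic cotreatment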
Mdm2 MdmX conf – confirmation of human Mdm2/MdmX interaction inhibitors; shares compounds with Mdm2 MdmX PPI; Mdm2-MdmX binding, luminescent assay; inhibition, % at 8 µM; 55% of 10,000 active; AID 489028; in the data active = inhibition above about 40%
Full FLuc ctr – inhibits full-length luciferase, flagging false Mdm2/MdmX hits. shares compounds with Mdm2 MdmX PPI. SaOS-2 full-length luciferase counterscreen, luminescence. inhibition, % at 8 µM. 77% of 6,200 active;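 active = mean inhibition at 8 µM reaching about 37%, which flags the compound as non-specific, limit read from the data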;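 also: p53-null SaOS-2 cells with luciferase driven by a doxycycline-inducible promoter; compound on cells about two nights before reading with doxycycline added after day one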
Each line names hits and unclear results; the compound was inactive in the other large screens (follow-up assays come after a bar, where shown).

O=C(c1ccc([N+](=O)[O-])o1)N1CCN(c2nc3c(F)cc(F)cc3s2)CC1	none
COc1ccc(OC)c(N(CC(=O)N2CCOCC2)S(C)(=O)=O)c1	none
O=C1N(c2ccccc2C(F)(F)F)OC1(Cc1ccccc1)c1ccccc1 (stereo not drawn)	Mdm2 MdmX PPI 92 (no result: Calb FLC) | Mdm2 MdmX conf 67 | Full FLuc ctr 52
c1ccc2c(c1)oc1c(N3CCOCC3)ncnc12	none
COc1ccc(-c2nn(-c3ccccc3)cc2/C=C2/SC(=S)N(CCC(=O)O)C2=O)cc1	none
O=C(CCl)Nc1cc(-c2ccccc2)nn1-c1ccccc1	Mdm2 MdmX PPI 84 | Mdm2 MdmX conf 62 | Full FLuc ctr inactive
CC(=O)Nc1nc(-c2ccc3c(c2)CC(C)N3C(=O)C2CC2)c(C)s1 (stereo not drawn)	Mdm2 MdmX PPI 85 | Mdm2 MdmX conf 85 | Full FLuc ctr 54
COc1ccc(-c2cc3ccccc3oc2=O)cc1NC(=S)NC(=O)c1ccc2c(c1)OCCO2	Mdm2 MdmX PPI 88 (no result: CSC inhib) | Mdm2 MdmX conf inactive
Nc1nonc1-n1nnc(C(=O)N/N=C/c2ccc(Cl)cc2Cl)c1CN1CCCCC1	none (no result: CSC inhib)
COc1cccc(C2C3=C(N=c4s/c(=C\c5ccc(O)cc5)c(=O)n42)c2ccccc2CC3)c1OC (stereo not drawn)	none
O=C(/C=C/c1c(F)cccc1Cl)c1ccc(O)cc1	Mdm2 MdmX PPI 100.4, CSC inhib 67.5 | Mdm2 MdmX conf 97.0 | Full FLuc ctr inactive
Cc1cccc(-c2ocnc2C(=O)N2CCN(C(=O)c3cccs3)CC2)c1	none
COC(=O)c1ccc2[nH]c3cccc(/C(=C/c4ccccc4)c4ccccc4)c3c2c1	Mdm2 MdmX PPI 65.5, Beta apoptosis 109.3, CSC inhib 128.8 | Mdm2 MdmX conf inactive
c1ccc(C(CN2CCOCC2)c2ccccc2)cc1	none
O=C(Nc1nc2ccc(Cl)cc2s1)c1ccc(N2CCCCC2)c([N+](=O)[O-])c1	Mdm2 MdmX PPI 60.8 | Mdm2 MdmX conf 42.4 | Full FLuc ctr 53.7
Cc1ccc2c(c1)C(=O)C(=O)N2Cc1ccc(Cl)cc1	Mdm2 MdmX PPI 67.7 (no result: PP1 counter, PP5 inh, Calb FLC) | Mdm2 MdmX conf inactive
O=C(N/N=C/c1ccc(OC(F)F)cc1)c1cccc(S(=O)(=O)N2CCOCC2)c1	none
O=C(O)CN1C(=O)C2C3CC(C2C1=O)C1C(c2ccc(F)cc2)c2sc(=O)[nH]c2SC31 (stereo not drawn)	none
CCCOc1ccc(C(=O)NNC(=O)c2cccc(S(=O)(=O)N3CCN(C(C)=O)CC3)c2)cc1OC	none
O=C(c1ccc2c(=O)n3c(nc2c1)CCCCC3)N1CCc2ccccc21	none
COc1cc2c3nnc(-c4ccc(F)cc4)c-3cn(Cc3ccc(C)cc3)c2cc1OC	Mdm2 MdmX PPI 78 | Mdm2 MdmX conf 72 | Full FLuc ctr 68
COc1cccc(/C=N/Nc2ccc(C(=O)O)cc2)c1O	Mdm2 MdmX PPI 54 | Mdm2 MdmX conf inactive
Cc1ccc(-c2nn(-c3ccccc3)cc2/C=C(\C#N)C(=O)NCc2ccccc2)cc1	Mdm2 MdmX PPI 75 | Mdm2 MdmX conf 44 | Full FLuc ctr 85
O=C(NCc1ccc2c(c1)OCO2)c1nc(S(=O)(=O)Cc2ccccc2)ncc1Cl	Mdm2 MdmX PPI 63.0 (no result: Beta apoptosis, CSC inhib) | Mdm2 MdmX conf 44.9 | Full FLuc ctr inactive
CCn1c2ccccc2c2cc(NC(=O)COc3ccc(OC)cc3)ccc21	none
CN(Cc1ccccc1)c1ncnc2sccc12	none
CC(C)(C)OC(=O)NCCCC[C@H](NC(=O)c1[nH]cnc1C(=O)Nc1ccc(Cl)cc1)C(=O)OC(C)(C)C	Mdm2 MdmX PPI 56.0 | Mdm2 MdmX conf inactive
O=C(Nc1nc2cc3c(cc2s1)OCCO3)C1=COCCO1	Mdm2 MdmX PPI 87 | Mdm2 MdmX conf 83 | Full FLuc ctr 39
CCCCc1c(O)nc(SCC(=O)c2ccccc2)n(-c2ccccc2)c1=O	none
COc1ccc(-c2csc3nc(-c4ccc(C)cc4)oc(=O)c23)cc1OC	Mdm2 MdmX PPI 92 | Mdm2 MdmX conf inactive
O=Cc1c(OCc2ccccc2)ccc2ccccc12	none
COc1cc(-c2noc(C)c2-c2ccc(N(C)C)nc2)cc(OC)c1OC	Mdm2 MdmX PPI 86.3 | Mdm2 MdmX conf 79.3 | Full FLuc ctr 88.0
CC(Oc1ccc(Br)cc1)C(=O)NCC1(N2CCCCC2)CCCCC1 (stereo not drawn)	none (no result: Calb FLC)
Cc1cc(C)cc(CC(Cc2nc3ccccc3[nH]2)c2nc3ccccc3[nH]2)c1 (stereo not drawn)	Mdm2 MdmX PPI 91, CSC inhib 182 | Mdm2 MdmX conf inactive
C=CC[n+]1c(/C=C2\C=Cc3cc(C)ccc3N2CC)ccc2ccccc21	Mdm2 MdmX PPI 85, Beta apoptosis 109, Calb FLC inconclusive | Mdm2 MdmX conf 70 | Full FLuc ctr inactive
CCOc1ccc(C(=O)/C=C/Nc2ccc(S(=O)(=O)N=C(N)N)cc2)cc1	Mdm2 MdmX PPI 73.6 | Mdm2 MdmX conf inactive
COc1cc(C(=O)N2CCN(c3ccc(C)cc3C)CC2)cc(OC)c1OC	Mdm2 MdmX PPI 58 | Mdm2 MdmX conf 47 | Full FLuc ctr 44
C#CCOCCOCCOCCNc1nc(N2CCN(C(=O)Cn3cc(CCCCN)nn3)CC2)nc(N2CCN(C(=O)Cn3cc(CCCCN)nn3)CC2)n1	none
Cc1ccc(S(=O)(=O)N(CC(=O)N/N=C/c2cccc(Cl)c2)c2cccc3cccnc23)cc1	Mdm2 MdmX PPI 66 | Mdm2 MdmX conf inactive
C/C(=N\NC1=NCCN1)c1ccc(N)c([N+](=O)[O-])c1	none
CCOc1ccc(NC(=O)c2ccc(NC(=O)CSc3nc4ccccc4c(=O)[nH]3)cc2)cc1	Mdm2 MdmX PPI 56 | Mdm2 MdmX conf inactive
COc1ccc(NC(=O)CSc2nnc(Cc3cccs3)n2C)cc1	none (no result: CSC inhib)
CNC[C@@H](CC1CCCCC1)NC[C@H](CC(C)C)NCCc1cccc(C(F)(F)F)c1	Mdm2 MdmX PPI 98.7, Beta apoptosis 112.2, CSC inhib 110.7, Calb FLC 88.5 | Mdm2 MdmX conf 100.0 | Full FLuc ctr 49.9
C=CCc1cccc(/C=N/NC(=O)CCC(=O)Nc2ccc(C)cc2)c1O	Mdm2 MdmX PPI 65.1, Beta apoptosis 90.4 | Mdm2 MdmX conf 65.2 | Full FLuc ctr 52.2
CCCCNC(=O)c1ccc(NC(=O)CC2SC(N3CCCC3)=NC2=O)cc1 (stereo not drawn)	none (no result: CSC inhib, Calb FLC)
CCc1ccc2[nH]c3nc(SCc4nnc(-c5ccc(C)cc5)o4)nnc3c2c1	Mdm2 MdmX PPI 70 | Mdm2 MdmX conf inactive
CSc1nnc2c3ccccc3n(CCc3ccccc3)c2n1	Mdm2 MdmX PPI 81.6 | Mdm2 MdmX conf 90.4 | Full FLuc ctr 42.2
COc1cc(C2C(C#N)=C(N)Oc3cc(O)ccc32)cc(OC)c1OC (stereo not drawn)	Mdm2 MdmX PPI 65 | Mdm2 MdmX conf 67 | Full FLuc ctr 67
